High-throughput results deposited in PubChem BioAssay by The Scripps Research Institute Molecular Screening Center.
IDE act: IDE (human) activation, cell-based; hit rate 0.073% among 340,000; AID 493087; HEK cells, FAbeta-B cleavage, fluorescence polarization; 0% vehicle, 100% cell-free pure enzyme wells; activation, % at 5.96 µM; P14735;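 active = activation above the mean of all tested compounds plus 3 SD, set per screening campaign, cut at about 17% in these data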
IDE cell inh: cellular human IDE inhibition; inhibition, % at 5.59 µM; P14735; HEK cells, FAbetaB cleavage, fluorescence polarization; hit rate 0.41% among 320,000;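 active = percent inhibition above the average of all tested compounds plus 3 SD, set per screening campaign, cut at about 16% in these data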;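 also: IDE supplied by intact live HEK cells; FP after avidin binding of uncleaved biotin substrate so inhibition keeps polarization high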
TLR4-MyD88 BLA: blocks binding of human TLR4 to MyD88 | inhibition, % at 8.4 µM | AID 861 | O00206+Q99836 | HeLa CL3-4 TLR4/MyD88 BLA complementation, FRET ratio | hit rate 0.18% among 200,000; in the data active = inhibition above about 25%
Target sequence (O00206 whole entry, looked up): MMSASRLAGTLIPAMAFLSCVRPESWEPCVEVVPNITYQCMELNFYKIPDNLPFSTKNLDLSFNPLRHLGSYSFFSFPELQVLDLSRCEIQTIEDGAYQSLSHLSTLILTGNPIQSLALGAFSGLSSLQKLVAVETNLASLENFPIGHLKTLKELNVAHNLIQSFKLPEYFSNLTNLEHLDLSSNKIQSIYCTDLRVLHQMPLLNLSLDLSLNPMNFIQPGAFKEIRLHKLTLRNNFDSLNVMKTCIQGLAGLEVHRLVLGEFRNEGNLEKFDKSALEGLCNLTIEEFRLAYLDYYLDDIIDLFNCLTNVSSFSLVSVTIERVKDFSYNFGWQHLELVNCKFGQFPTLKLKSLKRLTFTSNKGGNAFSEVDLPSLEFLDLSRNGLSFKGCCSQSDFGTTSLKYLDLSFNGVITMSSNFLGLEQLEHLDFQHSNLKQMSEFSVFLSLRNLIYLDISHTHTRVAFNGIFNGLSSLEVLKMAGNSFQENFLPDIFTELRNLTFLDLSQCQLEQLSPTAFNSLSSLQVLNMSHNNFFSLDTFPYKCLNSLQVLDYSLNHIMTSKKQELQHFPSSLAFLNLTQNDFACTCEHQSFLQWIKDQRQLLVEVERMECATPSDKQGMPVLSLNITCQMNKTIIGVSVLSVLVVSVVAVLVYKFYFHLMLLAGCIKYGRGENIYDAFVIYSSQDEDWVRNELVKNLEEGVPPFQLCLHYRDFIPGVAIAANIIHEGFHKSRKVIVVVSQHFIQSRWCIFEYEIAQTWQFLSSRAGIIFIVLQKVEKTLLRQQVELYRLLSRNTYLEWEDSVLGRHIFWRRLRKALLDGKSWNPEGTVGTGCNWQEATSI
Target sequence (Q99836 whole entry, looked up): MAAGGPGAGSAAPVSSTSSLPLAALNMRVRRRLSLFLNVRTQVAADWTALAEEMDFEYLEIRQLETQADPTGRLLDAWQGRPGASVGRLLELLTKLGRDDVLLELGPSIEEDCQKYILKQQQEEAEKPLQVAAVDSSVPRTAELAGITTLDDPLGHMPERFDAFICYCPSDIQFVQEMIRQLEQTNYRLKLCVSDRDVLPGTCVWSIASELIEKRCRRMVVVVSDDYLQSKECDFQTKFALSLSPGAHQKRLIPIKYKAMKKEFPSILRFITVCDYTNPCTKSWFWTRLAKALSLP
NOD2-RIPK2 inh: blocks binding of human NOD2 to RIPK2. O43353. CHO BLA complementation NOD2-RIPK2, CCF4 ratio. inhibition, % at 4.98 µM. hit rate 0.38% among 360,000. AID 624267; in the data active = inhibition above about 21%
TLR9-MyD88 block: TLR9-MyD88 interaction inhibition. CHO BLA complementation TLR9-MyD88, CCF4 FRET ratio. inhibition, % at 4.98 µM. hit rate 0.21% among 340,000;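 active = inhibition above the mean over all tested compounds plus 3 SD, cut at about 21% in these data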
NOD2 RIPK2 conf: NOD2-RIPK2 interaction inhibition confirmed; AID 624370; inhibition, % at 4.98 µM; shares compounds with NOD2-RIPK2 inh; hit rate 70% among 1,200; CHO cells, NOD2-RIPK2 BLA complementation, CCF4 FRET;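 active = mean inhibition across replicates above a set limit taken from the earlier primary screen, cut at about 21% in these data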
BLA counter: hits BLA reporter in NOD2-RIPK2 inhibitor counterscreen; hit rate 57% among 1,200; inhibition, % at 4.98 µM; shares compounds with NOD2-RIPK2 inh; CHO BLA reporter, CCF4 FRET ratio;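 active = mean inhibition above the low-control mean inhibition plus three low-control SD, cut at about 11% in these data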
Large screens that a line does not name were inactive (follow-up assays come after a bar, where shown). In the library only some 0.86% were active in any assay of this set; here they are far more common.

O=C(Nc1ccc2ccccc2c1)C(C1CC1)n1c(=O)c(-c2cc3ccccc3[nH]2)nc2ccccc21 (stereo not drawn)	NOD2-RIPK2 inh 45 (no result: IDE act, IDE cell inh, TLR4-MyD88 BLA, TLR9-MyD88 block) | NOD2 RIPK2 conf 41 | BLA counter 66
Cn1c2ccccc2c2nnc(SCC(=O)Nc3cccc(C(=O)O)c3)nc21	none (no result: TLR4-MyD88 BLA)
COc1ccc(/C=C2\CCn3c2nc2cc(C(=O)O)ccc2c3=O)cc1O	none
CCC(CC)N1CCN(C(=O)c2cccc(Cl)c2)CC1	none (no result: TLR4-MyD88 BLA)
CCOC(=O)c1c(N2C(=O)C3C4C=CC(O4)C3C2=O)sc2c1CCCC2 (stereo not drawn)	NOD2-RIPK2 inh 22 | NOD2 RIPK2 conf inactive | BLA counter inactive
Cc1ccc(-n2cnnn2)c2cccnc12	none
CCn1c(C)nc([N+](=O)[O-])c1C(=O)O	none
O=C(NC1(C(=O)NC2CCCCC2)CCCCC1)c1ccc2c(c1)OCO2	none
Cc1onc(-c2ccccc2)c1C(=O)Nc1nnc(COc2ccc(Cl)cc2)s1	NOD2-RIPK2 inh 36 | NOD2 RIPK2 conf inactive | BLA counter inactive
CCN1CCN(c2ccc(NC(=O)COc3ccc([N+](=O)[O-])cc3)cc2)CC1	NOD2-RIPK2 inh 21 (no result: TLR4-MyD88 BLA) | NOD2 RIPK2 conf inactive | BLA counter inactive
O=[N+]([O-])c1cc(S(=O)(=O)N2CCCCCC2)ccc1F	NOD2-RIPK2 inh 30 | NOD2 RIPK2 conf 54 | BLA counter inactive
O=C(COc1ccc([N+](=O)[O-])cc1)Nc1ccc(N2CCN(C(=O)c3ccco3)CC2)cc1	none (no result: TLR4-MyD88 BLA)
O=[N+]([O-])c1cc(S(=O)(=O)N2CCCC2)ccc1O	none
COc1cc(/C=C/c2nc3ccccc3c(=O)[nH]2)ccc1O	none (no result: IDE act, IDE cell inh, TLR4-MyD88 BLA)
Cc1ccc(C(=O)C2OC(=O)C(C)(C)C(=O)C2(C)C)cc1 (stereo not drawn)	none
COc1ccc(CC(=O)Nc2sc3c(c2C(N)=O)CCCC3)cc1	none (no result: TLR4-MyD88 BLA)
COc1ccc(NC(=O)CSc2nc3cccnc3n2C)cc1	NOD2-RIPK2 inh 32 | NOD2 RIPK2 conf inactive | BLA counter inactive
COc1cccc(-n2cnc3c(sc4nc(N5CCOCC5)c5c(c43)CCCC5)c2=O)c1	none
O=C(CNC(=O)c1ccncc1)N/N=C/c1cc(Br)ccc1OCc1ccccc1	none (no result: TLR4-MyD88 BLA)
C=CC(=O)N1C/C(=C/c2ccccc2)C(=O)/C(=C\c2ccccc2)C1	NOD2-RIPK2 inh 45 (no result: IDE cell inh, TLR4-MyD88 BLA) | NOD2 RIPK2 conf 43 | BLA counter inactive
Cc1[nH]nc(C(F)(F)F)c1N=NN1CCOCC1	NOD2-RIPK2 inh 44 (no result: IDE cell inh, TLR4-MyD88 BLA) | NOD2 RIPK2 conf inactive | BLA counter inactive
COc1ccc(/C=C/C(=O)c2cc(F)ccc2OC(=O)c2ccc(OC)c(OC)c2)cc1OC	none
Cn1c(CCN2CCN(c3ccccc3)CC2)nc2cc(NC(=O)c3ccco3)ccc21	none
CC1=NNC(=O)/C1=C\c1cn(-c2ccccc2)nc1-c1cccs1	NOD2-RIPK2 inh 60 | NOD2 RIPK2 conf 66 | BLA counter inactive
CCOc1ccc(C(=O)CCC(=O)Nc2cccc(S(=O)(=O)N3CCCCC3)c2)cc1	none (no result: TLR4-MyD88 BLA)
COc1ccc(/C=C/C(=O)c2cc(F)ccc2OC(=O)c2ccccc2)cc1OC	NOD2-RIPK2 inh 26 | NOD2 RIPK2 conf inactive | BLA counter inactive
Cc1ccc(S(=O)(=O)Nc2cccc3cccnc23)cc1	NOD2-RIPK2 inh 38, TLR9-MyD88 block 36 | NOD2 RIPK2 conf 59 | BLA counter 25
O=C(Nc1ccc2c(c1)OCCO2)C(C1CC1)n1c(=O)c(-c2cc3ccccc3[nH]2)nc2ccccc21 (stereo not drawn)	NOD2-RIPK2 inh 45 (no result: IDE act, IDE cell inh, TLR4-MyD88 BLA, TLR9-MyD88 block) | NOD2 RIPK2 conf 38 | BLA counter 61
COc1ccccc1OCCn1cc(/C=C(\C#N)C(=O)NCc2cccs2)c2ccccc21	NOD2-RIPK2 inh 29 | NOD2 RIPK2 conf inactive | BLA counter inactive
O=C(Nc1ccc(N2CCOCC2)c(Cl)c1)c1ccc2c(c1)OCCO2	none
C=CC(=O)N1C/C(=C/c2ccc(Cl)cc2)C(=O)/C(=C\c2ccc(Cl)cc2)C1	NOD2-RIPK2 inh 45 (no result: IDE cell inh, TLR4-MyD88 BLA) | NOD2 RIPK2 conf 54 | BLA counter inactive
CCOC(=O)c1sc(N/N=C/c2ccccc2)nc1C	none
O=S(=O)(c1cnc(Cl)c(Br)c1)N1CCc2ccccc21	NOD2-RIPK2 inh 27 (no result: TLR4-MyD88 BLA) | NOD2 RIPK2 conf 35 | BLA counter inactive
